Assay results reported in PubChem BioAssay AID1006 (Sanford-Burnham Center for Chemical Genomics, 2008).
The whole screen tested about 200,000 compounds, of which about 3,000 (1.5%) were called active.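 How the source made its calls: active means inhibition above about 50% when tested at 10 µM (limit read from the data); inactive means the rest.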 Shown is part of a subset that was picked to be rich in actives.

These molecules were tested against Luciferin 4-monooxygenase (Photinus pyralis) (UniProt P08659) (assay: inhibition of purified FLuc reporter enzyme – biochemical, luminescence, ATPLite, artefact control for luciferase-based inhibitor screens, primary screen (AID 1006)). Conditions: ATPLite firefly luciferase biochemical luminescence, 10 min; at 10 µM; hits give high values.
Luciferin 4-monooxygenase (Photinus pyralis), sequence (P08659 whole entry, looked up): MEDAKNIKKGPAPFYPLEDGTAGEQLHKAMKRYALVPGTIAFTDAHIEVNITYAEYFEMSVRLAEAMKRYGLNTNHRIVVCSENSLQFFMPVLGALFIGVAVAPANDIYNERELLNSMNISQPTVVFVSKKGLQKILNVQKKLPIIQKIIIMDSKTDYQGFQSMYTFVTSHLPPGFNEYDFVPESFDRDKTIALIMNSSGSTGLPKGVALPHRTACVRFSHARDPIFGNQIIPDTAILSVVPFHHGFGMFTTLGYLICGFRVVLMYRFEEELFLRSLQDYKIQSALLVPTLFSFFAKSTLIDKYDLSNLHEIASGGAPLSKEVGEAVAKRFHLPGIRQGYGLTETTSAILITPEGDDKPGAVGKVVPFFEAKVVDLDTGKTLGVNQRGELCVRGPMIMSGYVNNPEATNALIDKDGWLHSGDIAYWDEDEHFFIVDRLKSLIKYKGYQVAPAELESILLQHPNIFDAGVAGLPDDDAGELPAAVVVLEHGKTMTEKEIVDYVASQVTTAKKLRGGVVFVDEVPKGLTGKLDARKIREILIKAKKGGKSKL

inhibition, active:
N/C(=N\OC(=O)CCC1CCCCC1)c1ccccn1 71.2%
O=c1oc(/C=C/c2ccccc2)nc2ccccc12 80.5%
O=c1c2c(nc3cc(-c4cccc(Cl)c4)[nH]n13)CCCC2 74.9%
C=CCn1c(C)cc(C(=O)CN2C(=O)c3ccccc3C2=O)c1C 57.4%
CCCCSc1nnc(-c2ccc(C)cc2)o1 50.5%
O=C(Nc1nnc(C2CC2)s1)c1ccccn1 63.4%
CCc1ccc2nc3sc(C(=O)Nc4nnc(CC)s4)c(N)c3cc2c1 51.9%
N=c1oc2ccccc2cc1C(=O)N/N=C/c1ccccc1 56.7%
C/C(=N\Nc1nc2ccccc2[nH]1)c1cccs1 73.6%
Cc1ccc(-c2cn3cc(C)ccc3n2)cc1 95.9%
CN1CCN(c2ccc(NC(=O)c3ccc4c(c3)OCCO4)cc2Cl)CC1 51.8%
Cc1ccc(-n2c(C)cc(/C=C(\C#N)C(=O)NCC3CCCO3)c2C)cc1 (stereo not drawn) 72.2%
COc1ccccc1OCc1nc2ccccc2s1 57.9%
Cc1ccc(-c2cc(C(=O)N/N=C/C=C/c3ccco3)c3ccccc3n2)cc1C 73.1%

inhibition, inactive:
O=c1c2ccccc2nc2n1C1(CCCCC1)Cc1ccccc1-2 -6.3%
Cc1noc(NS(=O)(=O)c2ccc(N/C=C/C(=O)c3ccccc3)cc2)c1C -2.7%
Cc1nc2ccc(NC(=O)C(F)(F)F)cc2o1 -2.2%
CCc1ccccc1NC(=O)CN(c1ccc(OC)cc1OC)S(=O)(=O)c1ccccc1[N+](=O)[O-] -10.9%
COc1ccccc1CNC(=O)c1ccc(SC)cc1OC -4.7%
Cc1cccc(NC(=O)CN2C(=O)c3ccccc3C2=O)c1C -4%
Cc1ccc(CNC(=O)CC2Sc3ccccc3NC2=O)cc1 (stereo not drawn) -6.5%
COc1cccc(N(CC(=O)Nc2cccc(N(C)S(C)(=O)=O)c2)S(C)(=O)=O)c1 -3.8%
CCOc1cc(NC(=O)c2ccccn2)c(OCC)cc1NC(=O)c1ccc(OC)cc1 -2.9%
COc1ccc(NC(=S)N2CCCC(CO)C2)c(OC)c1 (stereo not drawn) -2.4%
O=C(NCc1ccco1)c1cccn2c(=O)c3c4c(sc3nc12)CCCC4 -5.5%
CCN(c1ccccc1)S(=O)(=O)c1ccc2[nH]c(=O)[nH]c2c1 -6%
CCOC(=O)c1sc(-c2cccc([N+](=O)[O-])c2)cc1N -3.5%
O=C(CCl)N(Cc1cccc([N+](=O)[O-])c1)c1cccc(Cl)c1 -6.8%
COc1ccccc1C(=O)NNC(=O)c1ccc(NC(=O)c2ccccc2)cc1 -1.7%
O=C(Nn1cnnc1)c1ccc([N+](=O)[O-])cc1 -5.5%
CC(NC(=O)Nc1ccc2c(c1)OCO2)c1ccncc1 (stereo not drawn) -4.9%
O=C(NCCc1ccc(F)cc1)c1n[nH]c2ccccc12 14.4%
Cn1cc(CN2CCCCC2c2ccccn2)c(-c2ccc3c(c2)OCCO3)n1 (stereo not drawn) -5%
CCC(=O)N1CCC(C(N)=O)(N2CCCCC2)CC1 -4.7%
O=C(c1cccc(F)c1)N1CCN(c2ccc([N+](=O)[O-])c3cccnc23)CC1 -7.7%
CC(C)=CCN1CCN(Cc2ccc(Oc3ncccn3)cc2)CC1CCO (stereo not drawn) -0.1%
O=C(NCCc1ccccn1)c1cc(-c2ccc(Cl)cc2)nc2ccccc12 1.6%
CCCC(=O)Nc1cccc(-c2cn3ccsc3n2)c1 40%
COc1ccc(OCC(=O)NNC(=O)c2cccc(C)c2)cc1 -0.5%
COc1ccc(OC)c(N=Cc2c(O)[nH]c3ccccc23)c1 0.1%
COc1ccc(-c2csc(Cc3nc(O)cs3)n2)cc1 4.6%
COc1cc(/C=N/NC(=O)CCc2n[nH]c(=O)[nH]c2=O)ccc1O -6.6%
COc1ccc(C2=NN(c3ccccc3)C(c3cccs3)C2)cc1 (stereo not drawn) 5.5%
COc1ccc(/C=C(/CC(=O)Nc2ccc(C)cc2)c2nc3ccccc3s2)cc1 -7.9%
Cn1c(=NC(=O)C2CC2)sc2cc(F)cc(F)c21 0.6%
O=C(O)C1C2CC2CN1C(=O)c1ccc(Cl)cc1Cl (stereo not drawn) -5%
CN(C)/C=C(/C(=O)c1ccccc1Cl)S(C)(=O)=O -6%
O=C(Nc1ccc2c(c1)OCCO2)c1ccc(Cl)c(S(=O)(=O)N2CCCCC2)c1 0.9%
CCN(CC)C(=O)Oc1ccc(OC(=O)N(CC)CC)cc1 1.5%
CNC(=O)c1cc2c(ccc3ccccc32)oc1=N 7.1%
CCO[C@H]1OC(C(=O)Nc2ccccc2)=C[C@@H](C2CC2)[C@@H]1CCCO -0.3%
Cc1ccc2nc(-c3ccncc3)cc(C(=O)Nc3ccc(OC(F)F)cc3)c2c1 -8%
Cc1cc(=O)oc(C)c1C(=O)N1CCCCC1 -6.7%
Cc1nc(-c2ccccc2)sc1C(=O)/C=C/N(C)C 10.8%
COc1ccc2nc(Nc3nc4cc5c(cc4s3)OCCO5)sc2c1 11.3%
CN(CCN1CCOCC1)Cc1nc(-c2ccc3c(c2)OCO3)no1 -5.1%
CC(=O)Nc1ccc(OCCC[n+]2cccc(C(=O)[O-])c2)cc1 -2.9%
Cc1cccc(-n2ncc3c(N4CCc5ccccc54)ncnc32)c1 17.1%
COc1ccc(C)cc1-n1nnnc1SCc1nc2ccccc2c(=O)[nH]1 0.3%
Fc1ccccc1Cc1ccc(Cl)nn1 -5.5%
COc1cc(C(=S)N2CCOCC2)ccc1O -1%
C/C(N)=C(/C#N)C(=O)COC(=O)c1cc(-c2ccc(C)cc2)nc2ccccc12 12.9%
Cc1ccc(C)c(Cn2nnc3c(=O)[nH]c(C(=O)Nc4ccc(F)cc4)nc32)c1 -10.1%
